Tests used:
Assay in all cases: log2 ratio of Biotin-Ahx-Ub-VS probe labelling (fragment/DMSO); higher = less target engagement (more negative = stronger competition), active = hit call of the paper (q ≤ 0.05, log2 ratio ≤ -1)
Conditions in all cases: compound concentration: 200 uM; treatment time: 3 h
USP34 = USP34 (UniProt Q70CQ2)
How it was run: (§1)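 Average log2 ratios of fragment over vehicle were obtained by unpaired t-test from global-median-normalised Spectronaut label-free quantities. Proteins with ≥2 unique peptides were included. HEK293T lysate (495 µg per sample) was treated in triplicate with fragment at 200 µM or vehicle for 3 h, then with Biotin-Ahx-Ub-VS at 0.5 µM final for 1 h, and labelled DUBs were NeutrAvidin-enriched and run by diaPASEF LC-MS/MS.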

USP36 = biological target: T1, USP36 (UniProt Q9P275)
T1 sequence (whole entry): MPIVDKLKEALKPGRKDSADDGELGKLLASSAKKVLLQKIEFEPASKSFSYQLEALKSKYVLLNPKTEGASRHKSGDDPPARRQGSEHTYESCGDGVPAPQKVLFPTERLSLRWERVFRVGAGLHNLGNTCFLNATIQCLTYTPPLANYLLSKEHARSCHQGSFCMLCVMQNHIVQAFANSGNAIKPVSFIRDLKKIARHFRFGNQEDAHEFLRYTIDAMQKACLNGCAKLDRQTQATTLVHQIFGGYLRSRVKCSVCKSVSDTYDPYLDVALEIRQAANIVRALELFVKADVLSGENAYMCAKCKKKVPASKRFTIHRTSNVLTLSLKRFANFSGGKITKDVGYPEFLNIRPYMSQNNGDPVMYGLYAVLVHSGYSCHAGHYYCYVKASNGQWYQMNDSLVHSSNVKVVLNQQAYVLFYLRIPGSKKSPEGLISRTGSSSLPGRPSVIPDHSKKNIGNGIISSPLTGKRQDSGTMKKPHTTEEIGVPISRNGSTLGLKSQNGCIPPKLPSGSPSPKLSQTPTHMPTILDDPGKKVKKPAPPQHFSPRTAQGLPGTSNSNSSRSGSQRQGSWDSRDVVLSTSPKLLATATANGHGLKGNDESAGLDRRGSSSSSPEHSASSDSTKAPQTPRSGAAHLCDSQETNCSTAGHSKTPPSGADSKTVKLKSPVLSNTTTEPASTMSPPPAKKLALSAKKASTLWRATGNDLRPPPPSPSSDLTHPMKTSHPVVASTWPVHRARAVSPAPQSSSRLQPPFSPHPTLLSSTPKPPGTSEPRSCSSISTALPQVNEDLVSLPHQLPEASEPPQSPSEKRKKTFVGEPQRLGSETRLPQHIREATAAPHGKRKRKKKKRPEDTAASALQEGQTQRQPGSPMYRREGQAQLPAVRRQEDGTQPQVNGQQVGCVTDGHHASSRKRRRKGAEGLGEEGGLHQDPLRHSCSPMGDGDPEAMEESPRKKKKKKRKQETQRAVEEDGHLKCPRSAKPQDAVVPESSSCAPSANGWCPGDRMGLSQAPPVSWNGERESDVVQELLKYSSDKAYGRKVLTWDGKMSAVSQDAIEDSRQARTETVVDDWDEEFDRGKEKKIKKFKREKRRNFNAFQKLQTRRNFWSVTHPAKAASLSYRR
How it was run: as §1

USP38 = biological target: T2, USP38 (UniProt Q8NB14)
T2 sequence (whole entry): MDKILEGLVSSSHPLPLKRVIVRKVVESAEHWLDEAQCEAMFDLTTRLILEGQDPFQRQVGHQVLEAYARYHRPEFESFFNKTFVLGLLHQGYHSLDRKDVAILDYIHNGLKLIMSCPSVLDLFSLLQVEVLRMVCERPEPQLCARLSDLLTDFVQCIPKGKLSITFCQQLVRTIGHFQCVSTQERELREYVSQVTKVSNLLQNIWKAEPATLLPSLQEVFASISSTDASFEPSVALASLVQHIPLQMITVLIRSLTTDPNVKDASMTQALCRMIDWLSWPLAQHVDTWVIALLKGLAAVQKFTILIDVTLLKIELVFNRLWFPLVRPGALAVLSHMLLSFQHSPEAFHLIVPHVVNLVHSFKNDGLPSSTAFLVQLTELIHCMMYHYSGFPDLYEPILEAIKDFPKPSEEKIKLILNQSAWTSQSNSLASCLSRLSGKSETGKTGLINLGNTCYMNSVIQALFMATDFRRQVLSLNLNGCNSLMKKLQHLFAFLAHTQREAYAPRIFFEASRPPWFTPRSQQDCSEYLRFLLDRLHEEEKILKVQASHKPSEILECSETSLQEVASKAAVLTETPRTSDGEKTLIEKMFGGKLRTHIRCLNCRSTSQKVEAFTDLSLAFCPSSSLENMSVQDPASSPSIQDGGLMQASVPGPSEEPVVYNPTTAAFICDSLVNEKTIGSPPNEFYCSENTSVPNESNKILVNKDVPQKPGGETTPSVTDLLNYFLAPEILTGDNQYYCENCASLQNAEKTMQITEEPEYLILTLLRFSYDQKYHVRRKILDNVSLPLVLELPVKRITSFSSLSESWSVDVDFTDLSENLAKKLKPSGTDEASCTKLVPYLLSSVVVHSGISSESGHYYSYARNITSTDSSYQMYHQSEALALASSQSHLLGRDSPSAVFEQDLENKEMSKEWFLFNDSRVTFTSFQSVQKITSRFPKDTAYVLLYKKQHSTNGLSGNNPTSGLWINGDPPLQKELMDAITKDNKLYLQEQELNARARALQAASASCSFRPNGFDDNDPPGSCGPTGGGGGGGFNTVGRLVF
How it was run: as §1

USP39 = biological target: T3, USP39 (UniProt Q53GS9)
T3 sequence (whole entry): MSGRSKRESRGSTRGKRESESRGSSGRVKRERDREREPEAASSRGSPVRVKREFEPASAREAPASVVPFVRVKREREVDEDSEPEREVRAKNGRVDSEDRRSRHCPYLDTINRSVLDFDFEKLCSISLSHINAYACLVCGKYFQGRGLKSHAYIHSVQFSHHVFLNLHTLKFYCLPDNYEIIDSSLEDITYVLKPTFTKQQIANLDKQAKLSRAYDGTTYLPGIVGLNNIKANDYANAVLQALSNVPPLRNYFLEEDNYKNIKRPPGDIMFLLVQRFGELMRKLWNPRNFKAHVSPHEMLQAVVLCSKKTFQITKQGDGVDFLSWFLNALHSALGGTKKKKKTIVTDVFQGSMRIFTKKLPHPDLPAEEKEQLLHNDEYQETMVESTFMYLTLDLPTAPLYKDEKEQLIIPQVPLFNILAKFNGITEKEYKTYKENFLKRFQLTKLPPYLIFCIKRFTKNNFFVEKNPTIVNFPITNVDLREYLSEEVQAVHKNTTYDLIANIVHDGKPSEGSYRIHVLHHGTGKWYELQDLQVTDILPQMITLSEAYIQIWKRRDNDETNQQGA
How it was run: as §1

USP4 = biological target: T4, USP4 (UniProt Q13107)
T4 sequence (whole entry): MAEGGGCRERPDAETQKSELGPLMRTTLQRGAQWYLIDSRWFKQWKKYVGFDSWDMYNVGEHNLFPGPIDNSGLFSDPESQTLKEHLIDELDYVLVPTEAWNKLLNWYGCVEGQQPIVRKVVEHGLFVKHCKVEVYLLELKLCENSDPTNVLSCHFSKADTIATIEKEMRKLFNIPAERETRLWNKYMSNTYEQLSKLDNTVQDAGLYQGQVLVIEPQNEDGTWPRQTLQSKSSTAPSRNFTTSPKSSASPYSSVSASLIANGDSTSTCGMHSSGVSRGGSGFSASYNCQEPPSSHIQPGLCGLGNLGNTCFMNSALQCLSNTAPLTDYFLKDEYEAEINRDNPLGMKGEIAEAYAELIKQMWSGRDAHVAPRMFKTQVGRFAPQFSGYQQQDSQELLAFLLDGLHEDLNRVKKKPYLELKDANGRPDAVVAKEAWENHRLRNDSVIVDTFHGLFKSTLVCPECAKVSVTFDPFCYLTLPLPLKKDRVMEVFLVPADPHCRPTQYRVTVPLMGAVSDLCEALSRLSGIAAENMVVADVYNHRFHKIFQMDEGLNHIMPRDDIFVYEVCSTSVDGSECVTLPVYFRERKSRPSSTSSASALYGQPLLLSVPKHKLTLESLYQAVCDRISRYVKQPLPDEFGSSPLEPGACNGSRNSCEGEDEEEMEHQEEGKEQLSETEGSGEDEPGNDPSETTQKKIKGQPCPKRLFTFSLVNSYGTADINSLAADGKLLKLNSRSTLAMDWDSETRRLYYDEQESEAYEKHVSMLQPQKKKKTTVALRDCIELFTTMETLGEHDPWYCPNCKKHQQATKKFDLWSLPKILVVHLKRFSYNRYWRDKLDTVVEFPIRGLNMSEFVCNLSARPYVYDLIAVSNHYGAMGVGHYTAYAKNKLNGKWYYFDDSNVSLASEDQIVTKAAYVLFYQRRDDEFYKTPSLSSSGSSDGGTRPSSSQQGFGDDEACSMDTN
How it was run: as §1

Measured: log2 ratio of Biotin-Ahx-Ub-VS probe labelling

USP34, sequence (Q70CQ2 whole entry, the tested form may be a part): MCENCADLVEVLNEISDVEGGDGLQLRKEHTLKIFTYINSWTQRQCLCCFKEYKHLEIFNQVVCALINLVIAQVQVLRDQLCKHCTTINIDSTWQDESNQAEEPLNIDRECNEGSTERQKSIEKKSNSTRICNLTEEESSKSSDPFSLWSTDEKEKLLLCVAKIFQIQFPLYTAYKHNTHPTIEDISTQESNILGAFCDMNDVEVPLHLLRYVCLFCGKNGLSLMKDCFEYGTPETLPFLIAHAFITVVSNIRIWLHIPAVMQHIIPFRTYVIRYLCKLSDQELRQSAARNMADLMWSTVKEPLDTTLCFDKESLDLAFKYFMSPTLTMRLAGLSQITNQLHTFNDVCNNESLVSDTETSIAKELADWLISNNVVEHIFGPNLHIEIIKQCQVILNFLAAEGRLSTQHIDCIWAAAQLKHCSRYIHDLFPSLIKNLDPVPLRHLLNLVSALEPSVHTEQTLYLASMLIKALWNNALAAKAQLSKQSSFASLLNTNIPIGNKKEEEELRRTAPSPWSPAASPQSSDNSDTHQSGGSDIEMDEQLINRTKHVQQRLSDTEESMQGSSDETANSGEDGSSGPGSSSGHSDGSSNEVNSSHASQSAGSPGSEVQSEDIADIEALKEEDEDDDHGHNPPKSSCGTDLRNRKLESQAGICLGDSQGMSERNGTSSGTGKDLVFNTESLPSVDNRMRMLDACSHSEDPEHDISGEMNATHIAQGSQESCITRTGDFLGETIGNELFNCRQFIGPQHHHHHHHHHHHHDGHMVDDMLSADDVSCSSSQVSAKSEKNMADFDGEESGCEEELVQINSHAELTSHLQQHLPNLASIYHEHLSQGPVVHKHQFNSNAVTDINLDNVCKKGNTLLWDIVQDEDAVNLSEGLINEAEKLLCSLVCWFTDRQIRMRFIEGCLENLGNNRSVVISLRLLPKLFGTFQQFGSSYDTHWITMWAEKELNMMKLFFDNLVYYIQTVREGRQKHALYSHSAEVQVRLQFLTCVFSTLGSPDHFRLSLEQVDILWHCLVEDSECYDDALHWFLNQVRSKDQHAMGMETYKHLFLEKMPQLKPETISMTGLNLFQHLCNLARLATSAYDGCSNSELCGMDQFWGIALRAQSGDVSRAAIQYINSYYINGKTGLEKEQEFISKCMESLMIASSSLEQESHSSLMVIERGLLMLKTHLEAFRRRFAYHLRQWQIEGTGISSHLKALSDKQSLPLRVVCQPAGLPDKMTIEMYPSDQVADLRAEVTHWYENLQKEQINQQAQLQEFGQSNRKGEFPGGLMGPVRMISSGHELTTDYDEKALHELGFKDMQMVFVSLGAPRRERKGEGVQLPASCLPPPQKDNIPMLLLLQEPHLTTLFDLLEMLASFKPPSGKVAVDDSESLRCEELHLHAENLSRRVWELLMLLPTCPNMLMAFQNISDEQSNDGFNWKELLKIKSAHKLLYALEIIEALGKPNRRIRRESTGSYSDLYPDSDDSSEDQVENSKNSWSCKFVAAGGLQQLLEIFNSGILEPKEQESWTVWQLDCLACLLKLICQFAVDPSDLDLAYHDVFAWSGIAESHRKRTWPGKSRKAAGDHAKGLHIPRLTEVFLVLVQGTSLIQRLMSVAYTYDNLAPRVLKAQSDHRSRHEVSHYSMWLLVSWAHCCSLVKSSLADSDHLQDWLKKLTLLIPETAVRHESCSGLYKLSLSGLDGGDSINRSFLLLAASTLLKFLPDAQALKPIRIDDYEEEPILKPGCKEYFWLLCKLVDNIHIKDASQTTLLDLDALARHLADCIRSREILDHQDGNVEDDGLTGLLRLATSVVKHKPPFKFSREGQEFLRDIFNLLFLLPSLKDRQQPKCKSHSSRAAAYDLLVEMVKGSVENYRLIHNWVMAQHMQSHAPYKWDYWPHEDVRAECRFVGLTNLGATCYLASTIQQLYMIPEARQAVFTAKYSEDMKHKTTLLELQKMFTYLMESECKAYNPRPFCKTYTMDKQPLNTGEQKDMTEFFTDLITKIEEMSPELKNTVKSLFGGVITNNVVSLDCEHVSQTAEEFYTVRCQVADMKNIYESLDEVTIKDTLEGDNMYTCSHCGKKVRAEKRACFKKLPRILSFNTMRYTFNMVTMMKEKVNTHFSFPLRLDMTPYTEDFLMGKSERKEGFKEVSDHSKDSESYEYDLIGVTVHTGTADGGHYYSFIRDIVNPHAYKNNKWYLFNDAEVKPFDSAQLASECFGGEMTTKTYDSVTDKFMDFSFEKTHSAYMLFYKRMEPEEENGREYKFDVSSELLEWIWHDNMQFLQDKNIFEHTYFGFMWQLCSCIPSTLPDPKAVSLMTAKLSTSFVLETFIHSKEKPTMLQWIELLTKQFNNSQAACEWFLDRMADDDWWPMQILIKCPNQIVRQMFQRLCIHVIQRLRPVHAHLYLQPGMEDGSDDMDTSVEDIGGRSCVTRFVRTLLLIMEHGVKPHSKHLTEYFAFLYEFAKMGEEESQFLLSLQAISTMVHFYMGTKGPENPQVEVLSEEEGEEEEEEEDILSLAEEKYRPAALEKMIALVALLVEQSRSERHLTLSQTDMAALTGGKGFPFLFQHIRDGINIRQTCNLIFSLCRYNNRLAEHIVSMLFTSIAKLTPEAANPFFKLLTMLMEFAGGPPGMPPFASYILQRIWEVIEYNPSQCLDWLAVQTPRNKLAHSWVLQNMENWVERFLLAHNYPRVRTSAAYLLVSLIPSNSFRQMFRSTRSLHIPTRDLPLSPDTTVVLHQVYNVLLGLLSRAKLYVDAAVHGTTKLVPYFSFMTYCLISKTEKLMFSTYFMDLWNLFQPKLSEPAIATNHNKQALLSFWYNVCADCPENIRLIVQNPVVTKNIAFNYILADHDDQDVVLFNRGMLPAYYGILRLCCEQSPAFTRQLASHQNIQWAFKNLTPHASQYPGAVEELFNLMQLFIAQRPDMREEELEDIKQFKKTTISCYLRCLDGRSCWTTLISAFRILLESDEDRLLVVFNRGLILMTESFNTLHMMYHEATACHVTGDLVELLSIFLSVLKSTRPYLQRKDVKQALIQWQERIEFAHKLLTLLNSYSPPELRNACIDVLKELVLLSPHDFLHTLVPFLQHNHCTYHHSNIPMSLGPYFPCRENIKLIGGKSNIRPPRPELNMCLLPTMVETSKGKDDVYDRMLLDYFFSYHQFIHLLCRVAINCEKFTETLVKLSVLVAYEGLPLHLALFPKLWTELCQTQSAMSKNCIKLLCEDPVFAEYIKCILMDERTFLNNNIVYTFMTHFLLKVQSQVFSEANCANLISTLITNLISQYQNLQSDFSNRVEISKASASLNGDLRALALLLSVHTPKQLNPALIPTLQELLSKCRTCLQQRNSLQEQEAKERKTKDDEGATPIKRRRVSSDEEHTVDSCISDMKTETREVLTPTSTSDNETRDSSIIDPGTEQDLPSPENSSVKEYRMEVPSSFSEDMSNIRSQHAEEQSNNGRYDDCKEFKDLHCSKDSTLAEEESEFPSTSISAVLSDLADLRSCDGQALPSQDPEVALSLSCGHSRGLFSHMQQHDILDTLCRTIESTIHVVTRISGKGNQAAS

COCC[C@@H](NC(=O)CCl)c1ccccc1
inactive: USP34 -0.0495 | USP36 -0.11 | USP38 0.0786 | USP39 -0.0498 | USP4 0.0432
